Results as given in PubChem BioAssay.
The source made the active and inactive calls. Unless noted, no rule for the calls is given here.

Assays:
[1] = compound effects on lung adenocarcinoma cell viability – A549, calcein-AM fluorescence, 48 h, basal, profiling panel (AID 1162); settings: higher = more signal; also: test concentration not given here
[2] = compound effects on differentiated 3T3-L1 adipocyte viability – cell-based, 3T3-L1 adipocytes, calcein-AM fluorescence, 48 h, basal, profiling panel (AID 1163); settings: 3T3-L1 adipocytes viability, higher = more signal; also: test concentration not given here
[3] = compound effects on hepatocellular carcinoma cell viability – HepG2, calcein-AM fluorescence, 48 h, basal, profiling panel (AID 1164); settings: higher = more signal; also: test concentration not given here
[4] = compound effects on multiple myeloma cell viability – MM1S, calcein-AM fluorescence, 48 h, basal, profiling panel (AID 1165); settings: higher = more signal;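 also: viability of MM1S multiple myeloma cells under basal unstimulated conditions; test concentration not given here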
[5] = calcein-AM signal in unstimulated myeloma cells – cell-based, calcein-AM fluorescence, 48 h, PK04 Diversity Set, profiling panel (AID 1166); settings: RPMI8226 myeloma viability, higher = more signal;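 also: cells grown under basal conditions without added stimulus; test concentration not given here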
[6] = JC-1 mitochondrial signal, unstimulated HepG2 cells – cell-based, JC-1 fluorescence, 24 h, 100 nL compound, profiling panel (AID 1167); settings: HepG2 mitochondrial potential, higher = more signal; also: test concentration not given here
[7] = JC-1 mitochondrial signal, unstimulated adipocytes – cell-based, JC-1 fluorescence, 3T3-L1 adipocytes, 24 h, 100 nL compound, profiling panel (AID 1168); settings: JC-1 mitochondrial fluorescence, higher = more signal, called active from +8 up or from −8 down; also: test concentration not given here
[8] = JC-1 mitochondrial signal, unstimulated myeloma cells – cell-based, JC-1 fluorescence, RPMI8226, 24 h, 100 nL compound, profiling panel (AID 1169); settings: JC-1 mitochondrial potential fluorescence, higher = more signal; also: test concentration not given here
[9] = JC-1 mitochondrial signal, unstimulated MM1S myeloma – cell-based, JC-1 fluorescence, 24 h, 100 nL compound, profiling panel (AID 1170); settings: MM1S mitochondrial potential, higher = more signal; also: test concentration not given here
[10] = resazurin metabolic signal in A549 cells – cell-based, resazurin fluorescence, 24 h, PK04 Diversity Set, profiling panel (AID 1171); settings: A549 viability, higher = more signal, called active from +8 up or from −8 down; also: test concentration not given here
[11] = resazurin metabolic signal in HepG2 cells – cell-based, resazurin fluorescence, 24 h, PK04 Diversity Set, profiling panel (AID 1172); settings: HepG2 viability, higher = more signal; also: test concentration not given here
[12] = budding yeast growth changes without added modifier – OD600, strain BY4716, 24 h, basal condition, primary screen (AID 1173); settings: S. cerevisiae BY4716 growth, OD600, 24 h; higher = more signal, called active from +8 up or from −8 down
[13] = viability profiling in MM1S myeloma cells – cell-based, resazurin fluorescence, basal, 24 h, PK04 Diversity Set, profiling panel (AID 1174); settings: higher = more signal, called active from +8 up or from −8 down; also: test concentration not given here
[14] = target: Dihydroorotate dehydrogenase (quinone), mitochondrial (Plasmodium falciparum (isolate 3D7)) (UniProt Q08210); experiment: inhibition of P. falciparum DHODH – biochemical, C-terminal His tag, absorbance 600 nm, primary screen (AID 1175); settings: PfDHODH enzyme, DCIP absorbance 600 nm; higher = more signal, called active from +8 up or from −8 down;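 also: recombinant parasite enzyme with a five histidine tag at its C terminus; test concentration not given here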
Sequence of Dihydroorotate dehydrogenase (quinone), mitochondrial (Plasmodium falciparum (isolate 3D7)) (Q08210 whole entry, looked up): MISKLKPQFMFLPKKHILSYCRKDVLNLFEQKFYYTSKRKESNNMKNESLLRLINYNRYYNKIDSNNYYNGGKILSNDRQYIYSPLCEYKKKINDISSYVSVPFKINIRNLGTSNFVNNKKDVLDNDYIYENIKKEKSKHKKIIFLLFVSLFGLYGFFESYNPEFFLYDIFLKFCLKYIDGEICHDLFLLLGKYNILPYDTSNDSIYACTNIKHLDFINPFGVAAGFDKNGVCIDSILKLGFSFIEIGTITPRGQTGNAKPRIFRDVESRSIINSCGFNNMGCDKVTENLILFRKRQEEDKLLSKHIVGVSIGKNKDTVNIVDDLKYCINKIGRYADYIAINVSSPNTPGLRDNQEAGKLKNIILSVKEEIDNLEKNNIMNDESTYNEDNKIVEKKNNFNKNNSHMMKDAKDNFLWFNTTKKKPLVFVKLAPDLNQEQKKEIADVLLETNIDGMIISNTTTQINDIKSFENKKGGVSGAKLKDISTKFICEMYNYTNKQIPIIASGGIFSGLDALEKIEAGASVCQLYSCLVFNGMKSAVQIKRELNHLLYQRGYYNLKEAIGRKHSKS

[15] = inhibition of PAO1 biofilm formation – strain PAO1, LB-PBS medium, absorbance 600 nm, primary screen (AID 1176); also: test concentration not given here; settings: P. aeruginosa PAO1 growth/biofilm, A600, 12 h; higher = more signal
[16] = growth modulation of vineyard yeast isolate – strain RM11-1a, OD600, basal, 24 h, primary screen (AID 1177);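 also: cultures grown under basal conditions with no added stressor; test concentration not given here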; settings: S. cerevisiae RM11-1a growth, OD600, 24 h; higher = more signal, called active from +8 up or from −8 down
[17] = growth of efflux-deficient E. coli DRC39 – strain DRC39, OD650, 24 h, E. coli filamentation inducers, primary screen (AID 1178);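 also: growth measured as culture turbidity by optical density at 650 nm; test concentration not given here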; settings: E. coli DRC39 acrAB, higher = more signal, called active from +8 up or from −8 down
[18] = growth of efflux-deficient E. coli DRC39 – strain DRC39, OD650, 48 h, E. coli filamentation inducers, primary screen (AID 1179);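 also: screen aims at cell division blockers that make cells filament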; settings: E. coli DRC39 delta-acrAB growth, higher = more signal, called active from +8 up or from −8 down
[19] = viability profiling in RPMI8226 myeloma cells – cell-based, resazurin fluorescence, basal, 24 h, PK04 Diversity Set, profiling panel (AID 1180); settings: higher = more signal;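 also: RPMI8826 multiple myeloma cell line at 5000 cells per well; test concentration not given here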
[20] = target: E3 ubiquitin-protein ligase XIAP (Homo sapiens) (UniProt P98170); experiment: small molecules binding XIAP protein – biophysical, small-molecule microarray, fluorescence 635 nm, primary screen (AID 1181); settings: higher = more signal;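 also: score merges 667 nm emission and signal to noise over triplicate slides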
Sequence of E3 ubiquitin-protein ligase XIAP (Homo sapiens) (P98170 whole entry, looked up): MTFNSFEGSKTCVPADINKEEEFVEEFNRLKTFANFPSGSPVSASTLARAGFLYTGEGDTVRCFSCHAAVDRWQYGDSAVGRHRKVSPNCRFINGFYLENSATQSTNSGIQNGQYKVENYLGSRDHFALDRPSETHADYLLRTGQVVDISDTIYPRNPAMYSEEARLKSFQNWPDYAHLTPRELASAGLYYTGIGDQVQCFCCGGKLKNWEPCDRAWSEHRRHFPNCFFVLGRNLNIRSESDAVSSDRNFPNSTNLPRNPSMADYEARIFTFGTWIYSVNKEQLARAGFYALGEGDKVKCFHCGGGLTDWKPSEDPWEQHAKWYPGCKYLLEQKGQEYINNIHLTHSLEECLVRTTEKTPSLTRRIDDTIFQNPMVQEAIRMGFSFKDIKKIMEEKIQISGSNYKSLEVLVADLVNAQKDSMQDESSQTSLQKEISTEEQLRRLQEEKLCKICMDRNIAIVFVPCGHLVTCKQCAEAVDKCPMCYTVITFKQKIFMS

| SMILES | z-score [1] | z-score [2] | z-score [3] | z-score [4] | z-score [5] | z-score [6] | z-score [7] | z-score [8] | z-score [9] | z-score [10] | z-score [11] | z-score [12] | z-score [13] | composite z-score [14] | z-score [15] | z-score [16] | z-score [17] | z-score [18] | z-score [19] | composite z-score [20] |
| --- | --- | --- | --- | --- | --- | --- | --- | --- | --- | --- | --- | --- | --- | --- | --- | --- | --- | --- | --- | --- |
| COc1cc(OC)c(C(O)C2C=CC3C(=O)N(C)C(=O)C3N2NC(=O)OC(C)(C)C)cc1Br (stereo not given) | 0.521 | -0.23 | 0.25 | -0.591 | 0.442 | -1.05 | -0.0401 (inactive) | 0.0442 | 1.18 | -0.503 (inactive) | -1.88 | -5.3 (inactive) | -0.652 (inactive) | 0.985 (inactive) | 0.683 (inactive) | 1.18 (inactive) | -0.143 (inactive) | -0.376 (inactive) | -0.34 | 0.677 |
| C=CCC(OC(C)=O)[C@@H]1[C@@H](N(Cc2cccc3ccccc23)C(=O)Cc2ccc(OC)cc2)c2cc(OCCCO)ccc2N1C(=O)c1ccc2ccccc2n1 (stereo not given in full) | -0.639 | 1.69 | 0.493 | -1.27 | -0.192 | 1.64 | -0.0994 (inactive) | 0.106 | 0.306 | 0.679 (inactive) | 0.602 | 0.0243 (inactive) | -0.415 (inactive) | -0.175 (inactive) | -0.145 (inactive) | -0.212 (inactive) | 0.884 (inactive) | 0.284 (inactive) | 0.0309 | 0.343 |
| COC(=O)[C@@]1(Cc2ccccc2)[C@@H]2C(=CC(=O)[C@H]2CC(=O)C(=O)N(C)C)CN1C(=O)c1ccccc1 | 0.349 | 0.108 | 0.11 | -2.52 | -1.81 | 2.58 | -0.0995 (inactive) | -0.791 | -2.68 | -1.11 (inactive) | -1.24 | 0.292 (inactive) | -5.19 (inactive) | -0.435 (inactive) | -0.0856 (inactive) | -0.224 (inactive) | 0.677 (inactive) | -0.0631 (inactive) | -5.21 | 0.0239 |
| O=C1C=C(c2ccccc2)C(=O)c2ccc([C@H]3Oc4ccccc4S(=O)(=O)N4CCC[C@@H]34)cc21 | -0.309 | -0.319 | -1.07 | -3.23 | -4.03 | -3.82 | -1.83 (inactive) | -1.23 | -2.69 | -0.602 (inactive) | -0.337 | -18.1 (active) | -8.07 (active) | -5.82 (inactive) | 0.649 (inactive) | -0.801 (inactive) | 1.81 (inactive) | 0.587 (inactive) | -5.86 | -0.31 |
| COCCOC(=O)N1C(=O)[C@@]2(c3cc(C#CC4=CCCCC4)ccc31)[C@H](c1ccc(O)cc1)N1[C@H](c3ccccc3)[C@H](c3ccccc3)OC(=O)[C@H]1[C@@H]2C(=O)N1CCN(c2ncccn2)CC1 | -0.462 | -0.89 | 0.19 | 0.444 | 0.771 | 0.642 | 1.87 (inactive) | 0.736 | -0.587 | 0.0994 (inactive) | 0.295 | 0.343 (inactive) | 0.182 (inactive) | 0.524 (inactive) | 0.29 (inactive) | 0.516 (inactive) | 0.777 (inactive) | 0.731 (inactive) | -0.169 | -0.0761 |
| Cc1cc(C)cc(N2C(=O)CSC2c2cccc([N+](=O)[O-])c2)c1 (stereo not given) | 0.377 | -0.28 | 0.0887 | 1.22 | 0.699 | 1.43 | 0.786 (inactive) | -0.445 | -0.541 | -0.661 (inactive) | -0.654 | -0.899 (inactive) | -1.81 (inactive) | -1.39 (inactive) | -0.242 (inactive) | 0.265 (inactive) | 0.837 (inactive) | 0.384 (inactive) | -0.341 | 0.0808 |
| CO[C@H]1O[C@H](CO)[C@@H](OC(=O)Nc2ccc3c(c2)OCO3)[C@H](OC(=O)c2cc3ccccc3[nH]2)[C@H]1OC(=O)c1cc2ccccc2[nH]1 | 0.603 | 0.477 | 0.463 | -1.98 | 1.11 | -2.54 | 1.27 (inactive) | -0.31 | -1.29 | -3.63 (inactive) | -2.92 | -0.237 (inactive) | -3.48 (inactive) | -1.53 (inactive) | 0.69 (inactive) | -0.81 (inactive) | 0.387 (inactive) | 1.42 (inactive) | -3.84 | 0.151 |
| CO[C@]12C=C(Br)[C@@H](C[C@@H]1c1cccc(C)c1)[C@@]1(CO1)C2=O | -0.406 | 0.287 | -0.932 | -2.16 | -0.643 | -1.11 | -0.295 (inactive) | -0.107 | -0.693 | 0.862 (inactive) | 1.17 | -5.41 (inactive) | -0.674 (inactive) | 0.227 (inactive) | -0.447 (inactive) | -0.338 (inactive) | 0.632 (inactive) | 0.378 (inactive) | 0.478 | -0.148 |
| CC(C)N1CC=CC23O[C@@H]4C=CCOC(=O)[C@@H]4[C@H]2C(=O)N(CCCO)[C@@H]3C1=O (stereo not given in full) | 0.555 | 2.67 | -1.01 | 0.34 | -0.258 | -0.4 | 0.253 (inactive) | 0.354 | -1.5 | 0.108 (inactive) | -0.128 | -1.91 (inactive) | 1.34 (inactive) | -0.201 (inactive) | 0.248 (inactive) | -1.68 (inactive) | -0.135 (inactive) | 0.2 (inactive) | 0.939 | 0.29 |
